Screening results: PubChem, National Center for Advancing Translational Sciences (NCATS)
Sampled rows, rich in hits. Any-hit rate of the full collection: about 8.7%.
Sfp PPTase inh = blocks B. subtilis Sfp PPTase activity. Q9F4F7. Biochemical Sfp PPTase activity, qHTS. Potency, µM, for inactives: largest response in the series, negative = inhibition, most hits filed as inhibitors. hit rate 3.5% among 310,000. AID 1490;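 further: the enzyme is Sfp with the accession as filed and its product quenches rhodamine fluorescence; 0% = enzyme reaction without inhibitor and -100% = no enzyme wells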
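Step 1, compound plus 15 nM Sfp-PPTase, 15 min, room temperature. Step 2, add rhodamine-CoA (5 uM) and BHQ-2-YbbR (12.5 uM). Step 3, read 525/598 nm fluorescence at 0 and 30 min.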
HP1b binding inh = inhibitors of HP1-beta chromodomain binding to methylated histone tails; AlphaScreen HP1-beta / biotin-H3K9me3 peptide binding; Potency, µM (highest dose often 114 µM), inactives show top-dose activity change, negative = inhibition, hits mostly inhibitors; hit rate 0.56% among 390,000; AID 540317; further: nearly all actives have a fitted effect of over 70% in size
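HP1-beta protein (50 nM final) preincubated 30 min at room temperature with biotinylated H3(1-18)K9me3 peptide (50 nM) in PBS pH 7.4, 0.01% Tween-20, then compound added for 30 min. AlphaScreen streptavidin donor/nickel chelate acceptor beads (10 ug/mL final), 30 min dark, luminescence read.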
BAZ2B block = blocks human BAZ2B. Q9UIF8. AlphaScreen BAZ2B-H3K14Ac peptide displacement. Potency, µM (series often up to 114 µM), for inactives: top-dose activity change, negative = inhibition, hits mostly inhibitors. hit rate 4.4% among 360,000; further: on the % scale 0 is the no-effect control and ±100 the full control effect; nearly all actives have a fitted effect of over 60% in size
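AlphaScreen displacement: compounds (up to 110uM) incubated 30 min at room temperature with a preformed 50 nM BAZ2B/50 nM biotinylated H3K14Ac peptide complex in PBS pH 7.4 with Tween-20. Donor and acceptor beads at 10 ug/mL final added, 20 min light-protected before reading.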
ALOX12 inh = blocks human arachidonate 12S-lipoxygenase. purified 12hLO, xylenol orange hydroperoxide absorbance. hit rate 1.1% among 580,000. P18054. AID 1671190. Potency, µM (titrated, usually from 108 µM), for the others: at the highest dose activity change, negative = inhibition, most hits filed as inhibitors; further: on the % scale 0 is the no-effect control and ±100 the full control effect
Target sequence (P18054 whole entry, looked up): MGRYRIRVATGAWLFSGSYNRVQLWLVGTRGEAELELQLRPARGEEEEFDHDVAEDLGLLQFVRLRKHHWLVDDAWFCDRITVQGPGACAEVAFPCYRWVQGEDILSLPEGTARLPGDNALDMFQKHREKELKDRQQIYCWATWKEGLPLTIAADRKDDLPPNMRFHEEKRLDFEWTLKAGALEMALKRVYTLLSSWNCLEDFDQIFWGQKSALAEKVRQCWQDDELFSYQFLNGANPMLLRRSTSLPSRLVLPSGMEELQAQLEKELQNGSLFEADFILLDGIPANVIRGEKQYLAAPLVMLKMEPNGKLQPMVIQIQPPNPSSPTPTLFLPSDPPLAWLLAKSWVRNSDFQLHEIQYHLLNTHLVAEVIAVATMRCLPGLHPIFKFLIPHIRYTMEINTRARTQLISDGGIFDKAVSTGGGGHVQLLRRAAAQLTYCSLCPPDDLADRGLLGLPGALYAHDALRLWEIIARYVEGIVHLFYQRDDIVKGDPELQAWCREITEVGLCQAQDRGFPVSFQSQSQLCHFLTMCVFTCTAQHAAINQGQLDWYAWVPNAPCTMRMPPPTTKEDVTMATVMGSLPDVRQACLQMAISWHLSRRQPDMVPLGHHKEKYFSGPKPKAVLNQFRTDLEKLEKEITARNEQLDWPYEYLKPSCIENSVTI
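Purified human 12hLO at 150 nM in 25 mM Hepes, 0.01% Triton X-100, pH 7.0, preincubated 15 min at room temperature with compound. Reaction started with 40 uM arachidonic acid, 30 min at room temperature. Hydroperoxide measured by Fe-xylenol orange, 573/405 nm absorbance ratio.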
G9a inh = blocks human histone lysine methyltransferase G9a | Q96KQ7 | G9a H3K9 monomethylation, AlphaScreen, 2 h | Potency, µM (top dose mostly 102 µM), without a hit: top-dose activity, negative = inhibition, hits mostly inhibitors | hit rate 8.8% among 350,000 | AID 504332; further: on the % scale 0 is the no-effect control and ±100 the full control effect; nearly all actives have a fitted effect of over 75% in size
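Readings reflect AlphaScreen signal from monomethyl-H3K9 antibody detection. HMT at 20 nM; substrate b-H3K9 500 nM; cofactor SAM 20 uM; 2 h RT reaction; compounds tested as titrations in qHTS with 15 min preincubation.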
JMJD2A Tudor inh = blocks the human JMJD2A Tudor domain; O75164; AlphaScreen JMJD2A-Tudor / H3K4me3 peptide binding; Potency, µM (doses to about 114 µM), for the others: at the highest dose activity change, negative = inhibition, hits mostly inhibitors; hit rate 4.4% among 390,000; AID 504339; further: on the % scale 0 is the no-effect control and ±100 the full control effect; nearly all actives have a fitted effect of over 50% in size
* = called active by the depositor; ? = inconclusive; · = not tested or not shown; [ ] = remark or other dose. The call rests on the fitted dose curve; in most records, active means well fitted curve in the direction sought with a large enough effect; inconclusive means small, poorly fitted or top-dose-only effect, or another doubt; inactive means no such curve, though single readings can be large; an effect the other way counts as inactive or inconclusive. Potency means the concentration at half of the fitted maximal effect.

SMILES | Sfp PPTase inh | HP1b binding inh | BAZ2B block | ALOX12 inh | G9a inh | JMJD2A Tudor inh
COc1cc(NC(=O)CCN2CCN(Cc3ccccc3)CC2)cc(OC)c1 | -10% | 13% | -31% | 7% | -3%[59 µM] | -5%
Cc1ccc2ccc(S(=O)(=O)NCc3ccco3)cc2c1 | -16% | 4% | -18% | ? | 35µM* | -21%
N#Cc1c(-c2ccc(Cl)cc2)cc(-c2ccccc2)nc1SCC(=O)O | -14% | 46% | 56µM* | 11µM* | ? | -26%
CCC(=O)Nc1nc2nc(C)cc(=O)n2[nH]1 | -23% | 5% | 56µM* | ? | -20%[59 µM] | 32µM*
COc1ccc(N2C(=O)/C(=C/c3cccs3)NC2=S)cc1 | 10µM* | ? | ? | ? | 1.8µM* | 79µM*
CCc1ccccc1NC(=O)CCS(=O)(=O)c1ccc(Br)cc1 | 22% | ? | 79µM* | 3% | 50µM* | ?
Cc1ccc(/C=C2\SC(=S)N(CCCC(=O)Nc3ccccn3)C2=O)cc1 | 15% | -11% | ? | ? | 71µM* | ?
O=C(c1cn(C2CCCCC2)nn1)N1CCCC(C(=O)N2CCOCC2)C1 (centres undefined) | · | · | · | 2% | · | ·
CCc1nc2c(c(-c3ccc(O)cc3)n1)CCN(Cc1ccsc1)CC2 | · | · | · | 4% | · | ·
CCOc1ccc(C(=O)NC(=S)Nc2ccccc2OC)cc1[N+](=O)[O-] | 8% | ? | -20% | ? | ? | ?
O=C1[C@@H]2C(c3cccnc3)=NO[C@@H]2C(=O)N1c1ccc2ccccc2c1 | 50µM* | ? | -9% | 0% | · | 79µM*
O=C(CCCN1C(=O)/C(=C/c2ccco2)SC1=S)Nc1cccc(C(=O)O)c1 | 25µM* | ? | 45µM* | ? | · | ?
NC(=O)c1c(NC(=O)CN2C(=O)CCC2=O)sc2c1CCCCC2 | ? | -3% | -2% | -11% | 16µM* | -12%
O=C(NC(=S)Nc1cccc(F)c1)c1cccc([N+](=O)[O-])c1 | ? | 1% | 14% | 0% | ? | ?
COC(=O)Cc1ccc(NC(=S)NNC(=O)c2ccccc2Br)cc1 | -10% | 0% | -1% | -17% | ? | -12%
CN(C)c1ccc(C2Nc3cccc4cccc(c34)N2)cc1 | -25% | ? | ? | 332% | 40µM* | ?
O=C(NCCc1ccccc1)C1CC(=O)N(C2CCCC2)C1 (centres undefined) | 12% | 16%[57 µM] | 1%[57.1 µM] | 1% | 1% | -7%
O=C(Oc1ccc(-c2cnc3ccccc3n2)cc1)c1cc([N+](=O)[O-])ccc1Cl | -14% | 16% | -12% | 0% | 28µM* | -4%
CCN1CCN(CCOc2ccccc2OCc2ccccc2)CC1 | -11% | ? | 22µM* | ? | 20µM* | 13µM*
COc1ccc(C(OCC(O)CNCCc2ccccc2)c2ccc(OC)cc2)cc1 (centres undefined) | -27% | ? | 32µM* | ? | 6%[0.501 µM] | 3.5µM*
Cc1ccc(C)c(Cn2nnc3c(=O)[nH]c(C4CCCN(C(=O)C5CCCCC5)C4)nc32)c1 (centres undefined) | 50µM* | 10% | ? | -12% | -37%[12.7 µM] | -23%
O=C(CNCc1ccc(F)cc1)Nc1ccc(C(=O)N2CCCCC2)cc1 | ? | ? | 32µM* | ? | 10µM* | 1.1µM*
CC(=O)N1CSCC1C(=O)NNS(=O)(=O)c1cccc(C(F)(F)F)c1 (centres undefined) | -4% | -6% | -9% | 14% | · | -12%
CCOC(=O)c1c(C)oc(/N=C/c2ccccc2O)c1C#N | 11% | 15% | 3% | 359% | -3%[2.33 µM] | -20%
C[C@H](C(=O)N1CCSCC1)C1CC[C@@]2(C)Cc3sc(Nc4c(Cl)cccc4Cl)nc3[C@@H](C)[C@@H]2[C@H]1O (some centres undefined) | · | · | · | 51% | · | ·
SMILES | Sfp PPTase inh | HP1b binding inh | BAZ2B block | ALOX12 inh | G9a inh | JMJD2A Tudor inh
NC(=O)c1cc(Cl)ccc1OCc1cccc(C(F)(F)F)c1 | · | · | · | 25% | · | ·
O=C(C1=C(c2ccccc2)C(=O)c2ccccc2C1=O)c1ccccc1 | -9% | ? | 13µM* | -7% | 35µM* | 22µM*
Cc1cc(NC(=O)COC(=O)c2cc3c(s2)CCC(C)C3)no1 (centres undefined) | 9% | 27% | -1% | ? | 7%[59 µM] | -10%
COCCn1c(SCc2cccnc2)nnc1-c1ccco1 | 20µM* | 37% | -2% | 65% | ? | -6%
Brc1ccc(-c2cc3ccccn3c2)cc1 | · | · | · | 14µM* | · | ·
Cc1cccc(C(=O)Nc2ccc3oc(-c4ccc(F)cc4)nc3c2)c1 | · | · | · | 5% | · | ·
